Reference: ChEMBL document CHEMBL3988442, “University of Dundee, Small-Polar-MMV Screening Library” (2021)
For some of these results: Results with a measured potency or affinity are listed apart.

Assays:
Parameters in all cases: scale not given: direction of the effect not stated beside the values
[1] = target: Protein translocase subunit SecA (Escherichia coli (strain K12)) (UniProt P10408); test: Assay to Identify E. coli SecA ATPase Inhibitors; type: functional; settings: 30 µM
[2] = target: T1, Ubiquitin-activating enzyme e1, putative (Leishmania donovani (strain BPK282A1)) (UniProt E9BSI1); test: Leishmania donovani Ubiquitin Activating Enzyme (LdE1); type: functional; settings: 30 µM
T1 sequence (whole entry): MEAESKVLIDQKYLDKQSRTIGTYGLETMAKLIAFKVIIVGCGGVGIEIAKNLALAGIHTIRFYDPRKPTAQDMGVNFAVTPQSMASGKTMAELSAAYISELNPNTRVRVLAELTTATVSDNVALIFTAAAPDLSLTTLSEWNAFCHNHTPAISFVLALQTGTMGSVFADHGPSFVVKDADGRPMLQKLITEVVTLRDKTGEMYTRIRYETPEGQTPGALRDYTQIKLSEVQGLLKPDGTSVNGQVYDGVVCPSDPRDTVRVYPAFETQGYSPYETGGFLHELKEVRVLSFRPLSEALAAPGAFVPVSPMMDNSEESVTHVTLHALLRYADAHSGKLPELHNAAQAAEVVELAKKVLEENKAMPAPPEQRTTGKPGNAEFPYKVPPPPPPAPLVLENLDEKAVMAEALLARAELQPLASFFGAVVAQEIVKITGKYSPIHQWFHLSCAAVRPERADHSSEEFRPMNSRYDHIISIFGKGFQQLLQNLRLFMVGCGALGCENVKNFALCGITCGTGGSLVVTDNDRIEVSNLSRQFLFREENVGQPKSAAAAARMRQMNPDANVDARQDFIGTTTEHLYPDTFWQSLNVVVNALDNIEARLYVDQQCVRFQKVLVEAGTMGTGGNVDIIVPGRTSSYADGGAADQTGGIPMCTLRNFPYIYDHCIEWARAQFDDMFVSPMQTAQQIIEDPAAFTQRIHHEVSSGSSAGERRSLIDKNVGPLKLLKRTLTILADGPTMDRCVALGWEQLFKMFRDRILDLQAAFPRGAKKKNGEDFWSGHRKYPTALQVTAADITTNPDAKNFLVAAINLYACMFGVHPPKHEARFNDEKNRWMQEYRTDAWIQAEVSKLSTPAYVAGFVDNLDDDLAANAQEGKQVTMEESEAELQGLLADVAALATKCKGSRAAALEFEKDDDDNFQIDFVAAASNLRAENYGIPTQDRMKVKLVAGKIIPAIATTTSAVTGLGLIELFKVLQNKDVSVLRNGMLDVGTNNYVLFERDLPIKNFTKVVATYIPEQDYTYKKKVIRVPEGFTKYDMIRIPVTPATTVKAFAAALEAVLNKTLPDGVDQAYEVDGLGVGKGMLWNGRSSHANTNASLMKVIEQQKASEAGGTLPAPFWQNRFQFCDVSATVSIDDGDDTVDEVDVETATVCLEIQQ

[3] = target: AMP-activated protein kinase, AMPK (Homo sapiens) (UniProt P54646+O43741+P54619+Q9UGJ0+Q9Y478+Q13131+Q9UGI9); test: AMP-dependent Kinase enzyme assay. An in vitro enzyme assay that detects ADP turnover that is directly proportional to AMPK activity. This uses naive AMPK that is activated during the assay with MK-8722; type: functional; settings: 30 µM
[4] = target: Sialic acid-binding Ig-like lectin 9 (Homo sapiens) (UniProt Q9Y336); test: Hs-Siglec9 ALPHAscreen SOP 20170721; settings: 10 µM
Sialic acid-binding Ig-like lectin 9 (Homo sapiens), sequence (Q9Y336 whole entry): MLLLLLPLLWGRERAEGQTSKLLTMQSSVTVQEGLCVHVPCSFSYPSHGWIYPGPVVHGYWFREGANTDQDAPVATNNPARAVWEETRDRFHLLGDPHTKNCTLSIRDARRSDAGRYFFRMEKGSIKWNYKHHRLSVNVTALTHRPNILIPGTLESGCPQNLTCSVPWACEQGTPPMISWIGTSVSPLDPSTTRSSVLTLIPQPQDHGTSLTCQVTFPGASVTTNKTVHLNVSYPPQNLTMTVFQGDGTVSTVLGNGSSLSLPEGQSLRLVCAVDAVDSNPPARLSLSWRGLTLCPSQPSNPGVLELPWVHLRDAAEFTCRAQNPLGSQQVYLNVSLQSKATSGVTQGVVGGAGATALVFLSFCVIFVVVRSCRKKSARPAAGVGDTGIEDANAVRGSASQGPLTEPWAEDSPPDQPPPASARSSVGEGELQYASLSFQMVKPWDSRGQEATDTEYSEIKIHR

Trypanosoma cruzi = test: Trypanosoma cruzi phosphomannomutase and mannose-1-phosphate guanylyltransferase assay; type: functional; settings: 10 µM
[5] = target: T2, Arginase-2, mitochondrial (Homo sapiens) (UniProt P78540); test: in vitro enzyme assay to detect the production of urea directly proportional to the activity of Arginase II; type: functional; settings: 33.3 µM; further: in the data most compounds retested in dose-response had high values
T2 sequence (whole entry): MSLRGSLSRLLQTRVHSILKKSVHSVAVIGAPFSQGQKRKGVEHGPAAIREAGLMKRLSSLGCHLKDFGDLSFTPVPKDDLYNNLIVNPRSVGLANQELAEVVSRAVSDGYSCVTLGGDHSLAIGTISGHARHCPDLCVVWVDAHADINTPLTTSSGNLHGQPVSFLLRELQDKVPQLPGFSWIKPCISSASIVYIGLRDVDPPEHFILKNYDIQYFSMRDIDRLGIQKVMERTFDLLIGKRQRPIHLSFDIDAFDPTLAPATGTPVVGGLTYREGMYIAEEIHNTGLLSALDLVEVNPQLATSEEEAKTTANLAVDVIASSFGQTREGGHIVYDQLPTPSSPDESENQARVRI

[6] = target: T3, Proteasome subunit beta (Trypanosoma cruzi) (UniProt O96673); test: Trypanosoma cruzi proteasome chymotrypsin-like activity (TcProtChymo) assay.; further: in the data most compounds retested in dose-response had high values; type: functional; settings: 9.37 µM
T3 sequence (whole entry): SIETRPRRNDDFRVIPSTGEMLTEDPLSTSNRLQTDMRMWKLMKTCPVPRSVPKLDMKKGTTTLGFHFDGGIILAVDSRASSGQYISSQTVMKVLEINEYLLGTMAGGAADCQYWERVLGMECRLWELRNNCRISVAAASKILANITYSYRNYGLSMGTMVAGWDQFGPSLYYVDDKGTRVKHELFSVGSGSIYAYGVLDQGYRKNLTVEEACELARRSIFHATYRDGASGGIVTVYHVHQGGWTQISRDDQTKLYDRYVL

Homo sapiens = species on record: Homo sapiens; test: To identify inhibition of the IFN signalling (Jak-Stat) pathway via expression of an eGFP reporter gene under the control of an IFN-stimulated response element (ISRE) containing MxA promoter.; type: functional; settings: 30 µM
[7] = target: T4, Tyrosyl-tRNA synthetase, putative (Trypanosoma cruzi (strain CL Brener)) (UniProt Q4DSP6); test: Trypanosoma cruzi tyrosyl tRNA synthetase (TcYRS) _High Tyrosine SOP; type: functional; settings: 30 µM; further: in the data most compounds retested in dose-response had high values
T4 sequence (whole entry): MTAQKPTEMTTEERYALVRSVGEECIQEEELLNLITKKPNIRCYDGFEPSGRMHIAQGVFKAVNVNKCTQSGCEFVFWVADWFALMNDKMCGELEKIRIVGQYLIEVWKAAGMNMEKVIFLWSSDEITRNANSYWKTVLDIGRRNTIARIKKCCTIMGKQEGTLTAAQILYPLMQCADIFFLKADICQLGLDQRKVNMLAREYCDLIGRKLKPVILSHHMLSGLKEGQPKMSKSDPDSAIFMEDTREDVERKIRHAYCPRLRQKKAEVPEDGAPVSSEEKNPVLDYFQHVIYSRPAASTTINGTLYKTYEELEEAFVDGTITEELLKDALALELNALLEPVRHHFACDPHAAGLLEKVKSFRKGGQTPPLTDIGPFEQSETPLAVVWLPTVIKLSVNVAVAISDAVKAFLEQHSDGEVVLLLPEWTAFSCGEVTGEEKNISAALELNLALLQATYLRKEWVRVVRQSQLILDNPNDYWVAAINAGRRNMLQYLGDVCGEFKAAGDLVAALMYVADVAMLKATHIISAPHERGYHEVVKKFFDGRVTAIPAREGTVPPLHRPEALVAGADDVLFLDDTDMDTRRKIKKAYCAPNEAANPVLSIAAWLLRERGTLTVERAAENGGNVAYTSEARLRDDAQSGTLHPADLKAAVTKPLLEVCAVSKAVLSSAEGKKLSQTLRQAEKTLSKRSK

[8] = target: T4, Tyrosyl-tRNA synthetase, putative (Trypanosoma cruzi (strain CL Brener)); test: Trypanosoma cruzi tyrosyl tRNA synthetase (TcYRS) SOP; type: functional; settings: 30 µM
[9] = target: Chromo domain-containing protein 1 (Saccharomyces cerevisiae (strain ATCC 204508 / S288c) (Baker's yeast)) (UniProt P32657); test: ScCHD-1 Enzyme Inhibition Assay; type: functional; settings: 30 µM; further: in the data most compounds retested in dose-response had high values
Chromo domain-containing protein 1 (Saccharomyces cerevisiae (strain ATCC 204508 / S288c) (Baker's yeast)), sequence (P32657 whole entry, the tested form may be a part): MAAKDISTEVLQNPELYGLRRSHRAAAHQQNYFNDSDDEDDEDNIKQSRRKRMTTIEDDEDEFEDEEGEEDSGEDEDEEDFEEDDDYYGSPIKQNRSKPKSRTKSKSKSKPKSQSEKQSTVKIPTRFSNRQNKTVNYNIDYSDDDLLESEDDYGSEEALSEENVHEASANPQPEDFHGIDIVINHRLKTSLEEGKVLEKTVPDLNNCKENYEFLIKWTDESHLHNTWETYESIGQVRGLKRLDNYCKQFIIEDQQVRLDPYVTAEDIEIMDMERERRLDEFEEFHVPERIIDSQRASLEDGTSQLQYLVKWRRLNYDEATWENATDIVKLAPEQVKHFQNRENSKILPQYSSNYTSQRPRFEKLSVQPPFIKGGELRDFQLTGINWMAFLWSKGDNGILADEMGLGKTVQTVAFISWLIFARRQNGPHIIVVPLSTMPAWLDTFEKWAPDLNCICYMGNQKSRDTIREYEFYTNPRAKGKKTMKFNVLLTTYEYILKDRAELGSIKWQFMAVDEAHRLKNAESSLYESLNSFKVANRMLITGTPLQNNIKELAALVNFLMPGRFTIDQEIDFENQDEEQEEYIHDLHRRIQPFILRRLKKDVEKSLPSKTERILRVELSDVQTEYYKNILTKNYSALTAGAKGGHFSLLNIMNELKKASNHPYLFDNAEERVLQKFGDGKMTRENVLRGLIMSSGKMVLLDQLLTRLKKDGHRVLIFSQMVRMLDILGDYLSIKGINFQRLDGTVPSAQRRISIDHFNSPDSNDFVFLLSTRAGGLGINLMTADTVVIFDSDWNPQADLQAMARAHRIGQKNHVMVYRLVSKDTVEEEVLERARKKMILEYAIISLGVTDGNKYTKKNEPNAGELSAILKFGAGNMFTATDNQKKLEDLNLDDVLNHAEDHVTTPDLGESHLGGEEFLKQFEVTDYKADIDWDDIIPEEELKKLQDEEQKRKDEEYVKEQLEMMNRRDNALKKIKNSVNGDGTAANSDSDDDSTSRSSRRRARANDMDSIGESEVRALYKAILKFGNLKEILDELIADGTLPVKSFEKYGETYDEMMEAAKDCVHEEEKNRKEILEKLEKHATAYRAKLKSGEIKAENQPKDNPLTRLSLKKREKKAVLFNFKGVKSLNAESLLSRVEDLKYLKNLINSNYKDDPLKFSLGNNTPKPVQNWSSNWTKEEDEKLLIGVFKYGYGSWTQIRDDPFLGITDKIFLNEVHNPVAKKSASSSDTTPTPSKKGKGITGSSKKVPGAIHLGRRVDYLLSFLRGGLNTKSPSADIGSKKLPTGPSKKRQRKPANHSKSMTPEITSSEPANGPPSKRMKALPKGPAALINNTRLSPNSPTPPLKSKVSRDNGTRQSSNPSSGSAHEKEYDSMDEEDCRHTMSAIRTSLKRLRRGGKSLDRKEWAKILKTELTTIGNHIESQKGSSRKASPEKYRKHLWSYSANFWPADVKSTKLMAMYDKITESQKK

Protein translocase subunit SecA (Escherichia coli (strain K12)), sequence (P10408 whole entry): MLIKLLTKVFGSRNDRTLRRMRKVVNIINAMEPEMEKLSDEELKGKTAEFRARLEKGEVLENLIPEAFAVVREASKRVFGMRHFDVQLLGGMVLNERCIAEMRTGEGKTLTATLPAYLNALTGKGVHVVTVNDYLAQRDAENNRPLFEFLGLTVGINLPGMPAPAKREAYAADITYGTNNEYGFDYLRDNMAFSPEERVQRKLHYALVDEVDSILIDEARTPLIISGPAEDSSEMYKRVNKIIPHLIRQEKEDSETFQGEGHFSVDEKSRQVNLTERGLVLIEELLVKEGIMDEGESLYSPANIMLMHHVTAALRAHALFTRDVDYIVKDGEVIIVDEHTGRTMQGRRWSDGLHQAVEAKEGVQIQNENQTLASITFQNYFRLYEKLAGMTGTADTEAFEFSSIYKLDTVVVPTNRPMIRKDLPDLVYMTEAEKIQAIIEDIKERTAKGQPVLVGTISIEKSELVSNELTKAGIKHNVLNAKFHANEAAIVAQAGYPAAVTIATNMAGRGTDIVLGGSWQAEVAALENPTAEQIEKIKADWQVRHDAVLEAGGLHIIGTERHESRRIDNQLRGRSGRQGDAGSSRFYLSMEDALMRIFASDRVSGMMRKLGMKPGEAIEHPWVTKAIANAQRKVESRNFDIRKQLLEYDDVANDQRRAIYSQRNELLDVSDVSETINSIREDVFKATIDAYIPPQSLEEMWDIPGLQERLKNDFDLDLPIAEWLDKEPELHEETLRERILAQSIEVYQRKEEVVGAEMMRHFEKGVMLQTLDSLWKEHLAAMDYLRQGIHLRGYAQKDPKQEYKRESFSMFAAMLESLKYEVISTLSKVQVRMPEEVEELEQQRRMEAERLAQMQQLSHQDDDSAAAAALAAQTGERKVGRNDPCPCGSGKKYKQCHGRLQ

SMILES | Percent Effect [1] [%] | Percent Effect [2] [%] | Percent Effect [3] [%] | Percent Effect [4] [%] | Percent Effect (Trypanosoma cruzi) [%] | Percent Effect [5] [%] | Percent Effect [6] [%] | Percent Effect (Homo sapiens) [%] | Percent Effect [7] [%] | Percent Effect [8] [%] | Percent Effect [9] [%]
CCc1c(C)nc2n(c1=O)CC(C(=O)Nc1nc3c(s1)CCCC3)CS2 (stereo not given) | -2.52 | 13 | 6.33 | 7.47 | 2.86 | -4.52 | 7.66 | 18.6 | 6.35 | 14.1 | -8.32
CC(C)c1ccc(C(C)NC(=O)N2CCC(n3cncn3)CC2)cc1 (stereo not given) | -4.08 | 10.1 | -2.45 | 13.7 | -3.87 | 0 | 5.49 | 13.3 | 3.45 | 8.86 | -3.06
CCn1cnnc1CNC(=O)N1CCN(Cc2ccccc2)CC1 | -4.19 | 26 | -4.86 | -6.22 | 6.95 | -2.32 | 12.1 | 0.217 | 8.57 | 30.6 | -22.4
CN1CCN(Cc2ccccc2CNC(=O)c2ccc(Br)cc2)CC1 | -4.93 | 8.11 | -2.99 | 8.77 | 0.0978 | 1.24 | 5.92 | -4.85 | 3.23 | 16.1 | -1.46
O=C(NCc1ccccn1)[C@@H]1COC[C@H]2CN(C3CCOCC3)C[C@H]21 | 4.15 | 8.11 | 9.79 | -14 | -7.33 | 4.78 | 12.7 | 11.2 | 5.41 | 10.3 | -2.43
O=C(c1cnccn1)N1CCc2onc(CN3CCOCC3)c2C1 | -1.8 | 0 | 11.9 | -11 | -6.75 | 2.87 | 11.8 | 13.9 | 1.08 | 2.56 | -5.16
CN(C)C(=O)C1(CCCc2ccncc2)CCCN1 (stereo not given) | -1.15 | 23 | -1.94 | -4.7 | 0 | -3.48 | 26.1 | 4.91 | 5.38 | 14.3 | -22.2
Cc1ccc(CN2C[C@@H]3COC[C@@H](NS(C)(=O)=O)[C@@H]3C2)o1 | -1.26 | 2.67 | -0.569 | -2.48 | 8.69 | -54.7 | 12.5 | -3.72 | 1.04 | 17.5 | -8.24
NC(=O)CSCCC(=O)N1CCCC1c1ccsc1 (stereo not given) | -2.98 | 1.39 | -4.14 | 8.9 | 4.76 | 19 | 4.74 | 13.9 | 3.16 | 7.69 | -1.44
Clc1ccc(OCCN2CCN(CCn3cncn3)CC2)cc1 | -0.515 | -5.41 | -3.56 | 26.8 | 8.69 | -2.86 | 4.48 | 13.3 | 1.59 | 14.6 | -8.8
c1ccc(C[C@H]2[C@H](N3CCOCC3)CCN2Cc2cccnc2)cc1 | -1.09 | 2.67 | 3.8 | 7.7 | -5.21 | -56.1 | 4.1 | -7.93 | 1.04 | 12.5 | -4.71
CCS(=O)(=O)c1ccccc1C(=O)NCc1ccnc(N(C)C)c1 | -2.2 | 28.6 | -10.1 | 2.33 | 2.62 | 4.27 | 14 | 4.01 | 9.71 | 24.4 | -10.5
COc1ccc(CS(=O)(=O)CC(=O)NCc2ccccc2F)cc1F | -3.22 | 7.89 | 5.57 | -2.07 | -2.63 | 8.28 | 17.2 | -0.495 | 4.25 | 5.2 | -2.98
Cc1nc(C)n(C2CCCN(C(=O)CCc3ccncc3)C2)n1 (stereo not given) | -5.25 | 16.2 | 0.169 | 8.78 | 2.34 | 4.17 | 6.34 | 0.916 | 12.9 | 11 | -8.81
CCn1cc(CN2CCCn3nc(CCC(=O)NCCO)cc3C2)cn1 | -3.01 | 5.2 | 13.5 | 4.51 | -5.41 | 0 | 19.8 | -0.55 | 4.3 | 8.64 | 0.629
O=C(Nc1ccccc1F)N(CCO)Cc1ccsc1 | -4.39 | 0 | 2.24 | 1.32 | -3.76 | -1.92 | -2.51 | 29.1 | -1.47 | -4.88 | 10.7
O=C(NCCN1CCOCC1)c1ccc(-n2ccc3ccccc32)s1 | -2.64 | 10.4 | 4.76 | -1.07 | 1.08 | -3.23 | 8.01 | 28.5 | 3.17 | 11.5 | -7.3
Fc1cccc(CN2CCC(c3n[nH]c4ncccc34)CC2)c1F | -3.7 | 9.46 | 25.8 | 6.41 | 7.71 | -1.16 | 18.2 | 18.6 | 3.23 | 14.3 | -10.6
Cc1cnn(CCNCc2csc(C)n2)c1 | -1.46 | -5.33 | -1.53 | -3.7 | -0.876 | -2.6 | 7.5 | 1.61 | 3.83 | 6.17 | 0.841
O=C(NCC1CC1)Nc1cnc2cc(Cl)ccc2c1O | -4.33 | 12.2 | 4.52 | -10.8 | -2.57 | -1.62 | 8.89 | 8.61 | -1.07 | -1.3 | -6.64
